Where “and” joins values, the source holds several entries; their conditions need not be identical. Equal entries are not always repeated. Records with an inconclusive call do not appear. Calls of active or inactive are those of the source. The call rests on the fitted dose curve; in most records, active means well fitted curve in the direction sought with a large enough effect; inconclusive means small, poorly fitted or top-dose-only effect, or another doubt; inactive means no such curve, though single readings can be large; an effect the other way counts as inactive or inconclusive.
Assay: Viability qHTS for spleen associated tyrosine kinase inhibitor (SYKi) drug resistant MV4-11 cells (AID 1963824); further: nearly all actives have a fitted effect of over 35% in size
Settings: SYKi-resistant MV4-11 viability, CellTiter-Glo, 72 h; series mostly up to 45 µM; viability, % of control: at the top concentration
Procedure, shortened: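 SYK inhibitor-resistant MV4-11 AML cells, 500 per well, added to predispensed compounds and incubated 72 hr at 37 C, 5% CO2. Viability measured by CellTiter-Glo luminescence after 10 min at room temperature.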
Potency means the concentration at half of the fitted maximal effect.

**Q.** For CC1(C)C(N(O)C(=O)Nc2ccc(Cl)cc2)N(c2ccc(Cl)cc2)C(=O)N1CC(=O)N/N=C/C=C/c1ccc([N+](=O)[O-])o1 (configuration not stated), which Potency is on record?
**A.** 2.63 µM (active)

**Q.** For CCCCNc1ccc(C(=O)OCCN(C)C)cc1, which “viability, % of control” value is on record?
**A.** 71.9% (inactive)

**Q.** For CC(C)(C)CC(C)(C)c1ccc(O)c(Cc2ccc(Cl)cc2Cl)c1, which Potency is on record?
**A.** 15 µM (active)

**Q.** For Oc1ccc(Cl)cc1Cc1cc(Cl)ccc1O, which Potency is on record?
**A.** 11.9 µM (active)

**Q.** For CCN(CC)CCSC(=O)C(c1ccccc1)c1ccccc1, which “viability, % of control” value is on record?
**A.** 82.7% (inactive)

**Q.** With CC(C)C(=O)Nc1cccc(C2CN3CCSC3=N2)c1 (configuration not stated) as the molecule, how does the “viability, % of control” value read?
**A.** 64.5% (inactive)

**Q.** Which “viability, % of control” value does the source give for CC(=O)OCC1=C(C(=O)O)N2C(=O)[C@@H](NC(=O)CSc3ccncc3)[C@H]2SC1 here?
**A.** 76.7% (inactive)

**Q.** For COc1cc(N)c(Cl)cc1C(=O)NC1CCN(Cc2ccccc2)CC1, which “viability, % of control” value is on record?
**A.** 75.1% (inactive)

**Q.** For CNCC(O)c1ccc(O)c(O)c1 (configuration not stated), which “viability, % of control” value is on record?
**A.** 66.6% (inactive)

**Q.** Which “viability, % of control” value does the source give for CCN(CC)CCOC(=O)C(Cc1cccc2ccccc12)CC1CCCO1 (configuration not stated) here?
**A.** 81.5% (inactive)

**Q.** With CC(=NNC(=O)c1cccc(S(=O)(=O)N2CCOCC2)c1)c1cc(Cl)ccc1O as the molecule, how does the Potency read?
**A.** 0.742 µM (active)

**Q.** With c1ccc(CN(CC2=NCCN2)c2ccccc2)cc1 as the molecule, how does the “viability, % of control” value read?
**A.** 87.9% (inactive)

**Q.** Which “viability, % of control” value does the source give for CCC1C(=O)OCC1Cc1cncn1C (configuration not stated) here?
**A.** 89.5% (inactive)

**Q.** Which Potency does the source give for NC(N)=NN=C(/C=C/c1ccc([N+](=O)[O-])o1)/C=C/c1ccc([N+](=O)[O-])o1 here?
**A.** 5.31 µM (active)

**Q.** With Cc1c[nH]c2ncnc(N3CCC(CN)(C(=O)Nc4cccc(OC(=O)N(C)C)c4)CC3)c12 as the molecule, how does the Potency read?
**A.** 1.3 µM (active) and 1.66 µM (active)

**Q.** With C#C[C@]1(O)CC[C@H]2[C@@H]3CCc4cc(OC5CCCC5)ccc4[C@H]3CC[C@@]21C as the molecule, how does the Potency read?
**A.** 11.9 µM (active)

**Q.** For Cc1cc2nc3ccc(=[N+](C)C)cc-3sc2cc1N, which Potency is on record?
**A.** 1.68 µM (active)

**Q.** For COc1ccc2c(c1)CC[C@@H]1[C@@H]2CC[C@]2(C)[C@@H](NCCCCCCN3C(=O)C=CC3=O)CC[C@@H]12, which Potency is on record?
**A.** 5.25 µM (active)

**Q.** With CC(Nc1ncnc2nc[nH]c12)c1cc2cccc(Cl)c2c(=O)n1-c1ccccc1 (configuration not stated) as the molecule, how does the Potency read?
**A.** 2.59 µM (active)

**Q.** With O=C(O)C[C@H]1CCc2c1[nH]c1ccc(OCc3ccc(C4CCCC4)c(C(F)(F)F)c3)cc21 as the molecule, how does the Potency read?
**A.** 7.42 µM (active)

**Q.** For O=C(NO)C1(CS(=O)(=O)c2ccc(Oc3ccc(Cl)cc3)cc2)CCOCC1, which Potency is on record?
**A.** 16.6 µM (active)

**Q.** For COc1ccc2c(c1)[C@]1(C[C@H]1c1ccc3c(/C=C/c4ccc(CN5C[C@@H](C)O[C@@H](C)C5)cc4)n[nH]c3c1)C(=O)N2, which Potency is on record?
**A.** 0.332 µM (active)

**Q.** For CCNC(=O)NCCCOc1cccc(CN2CCCCC2)c1, which “viability, % of control” value is on record?
**A.** 91% (inactive)

**Q.** For C[C@@H](OC[C@@]1(c2ccccc2)CC[C@]2(CCC(=O)N2)CN1)c1cc(C(F)(F)F)cc(C(F)(F)F)c1, which Potency is on record?
**A.** 7.42 µM (active)

**Q.** Which Potency does the source give for COc1cc2ncnc(Oc3cccc(NC(=O)Nc4cc(C(C)(C)C(F)(F)F)on4)c3)c2cc1OC here?
**A.** 0.291 µM (active)

**Q.** With Nc1ccc(S(=O)(=O)NCc2ccccc2)cc1 as the molecule, how does the “viability, % of control” value read?
**A.** 100% (inactive)

**Q.** With CC(C)(O)C1CCC(Nc2ccc3ncc(-c4cccc(C(F)(F)F)c4)n3n2)CC1 (configuration not stated) as the molecule, how does the Potency read?
**A.** 1.32 µM (active)

**Q.** With Oc1cccc(-c2c3nc(c(-c4cccc(O)c4)c4ccc([nH]4)c(-c4cccc(O)c4)c4nc(c(-c5cccc(O)c5)c5ccc2[nH]5)CC4)C=C3)c1 as the molecule, how does the Potency read?
**A.** 18.8 µM (active)

Assay: Cellular viability qHTS for adrenocortical cancer (ACC) cell line SW-13 (AID 1963989); further: nearly all actives have a fitted effect of over 65% in size;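 on activity (max response): cells grown in serum-free medium with ITS supplement; on the % scale 0 is the no-effect control and ±100 the full control effect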
Settings: SW-13 ACC cells viability, CellTiter-Glo, 48 h; activity (max response): stronger effect = lower value
Procedure, shortened: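 Luminescent ATP read-out (CellTiter-Glo, 20 min at room temperature) measured metabolically competent SW-13 cells after 48 h compound treatment. Final concentrations spanned up to 46 uM; bortezomib served as positive control.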

**Q.** With CCCC(=O)Nc1ccc(O)c(C(C)=O)c1 as the molecule, how does the activity (max response) read?
**A.** 10.4% (inactive)

**Q.** Which Potency does the source give for NC(=NCCCCCCN=C(N)/N=C(\N)Nc1ccc(Cl)cc1)/N=C(\N)Nc1ccc(Cl)cc1 here?
**A.** 5.17 µM (active)

**Q.** With COc1ccc(/C=C/C(=O)Nc2ccccc2C(=O)O)cc1OC as the molecule, how does the activity (max response) read?
**A.** -0.0143% (inactive)

**Q.** Which Potency does the source give for C[C@H]1[C@H](O)O[C@@H]2O[C@@]3(C)CC[C@H]4[C@H](C)CC[C@@H]1[C@@]24OO3 here?
**A.** 12.6 µM (active)

**Q.** Which activity (max response) does the source give for Cc1cc(C)c2c(c1)[C@@H](N(Cc1cc(C(F)(F)F)cc(C(F)(F)F)c1)c1nnn(C)n1)CCCN2CC1CCC(C(=O)O)CC1 (some centres not stated) here?
**A.** -23.9% (inactive)

**Q.** For N#Cc1ccnc(N2C(=O)CC[C@H]2C(=O)N(c2cncc(F)c2)C(C(=O)NC2CC(F)(F)C2)c2ccccc2Cl)c1 (some centres not stated), which activity (max response) is on record?
**A.** 6.42% (inactive)

**Q.** With CC(=O)OCC(=O)[C@@]1(O)CCC2C3CCC4=CC(=O)CC[C@]4(C)C3[C@@H](O)C[C@@]21C (some centres not stated) as the molecule, how does the activity (max response) read?
**A.** -1.87% (inactive)

**Q.** With C=CCN1C[C@H](C(=O)N(CCCN(C)C)C(=O)NCC)CC2c3cccc4[nH]cc(c34)C[C@H]21 (some centres not stated) as the molecule, how does the activity (max response) read?
**A.** -6.18% (inactive)

**Q.** For CCN1CCN(Cc2ccc(NC(=O)c3ccc(C)c(/C=C/c4cnc5[nH]ccc5c4OC)c3)cc2C(F)(F)F)CC1, which Potency is on record?
**A.** 3.16 µM (active)

**Q.** For Nc1ncnc2c1ncn2[C@@H]1O[C@H](CO)[C@@H](O)[C@H]1O, which activity (max response) is on record?
**A.** -13.6% (inactive)

**Q.** Which Potency does the source give for COc1cc(/C=C/C(=O)O[C@H]2CC[C@]34C[C@]35CC[C@]3(C)[C@@H]([C@H](C)CCC=C(C)C)CC[C@@]3(C)[C@@H]5CC[C@H]4C2(C)C)ccc1O here?
**A.** 14.6 µM (active)

**Q.** For CC1(C)C(N(O)C(=O)Nc2ccc(Cl)cc2)N(c2ccc(Cl)cc2)C(=O)N1CC(=O)N/N=C/C=C/c1ccc([N+](=O)[O-])o1 (configuration not stated), which Potency is on record?
**A.** 25.1 µM (active)

**Q.** Which activity (max response) does the source give for CCCCNc1ccc(C(=O)OCCN(C)C)cc1 here?
**A.** 4.21% (inactive)

**Q.** With CC(C)(C)CC(C)(C)c1ccc(O)c(Cc2ccc(Cl)cc2Cl)c1 as the molecule, how does the Potency read?
**A.** 16.4 µM (active)

**Q.** For Oc1ccc(Cl)cc1Cc1cc(Cl)ccc1O, which Potency is on record?
**A.** 5.17 µM (active)

**Q.** With CCN(CC)CCSC(=O)C(c1ccccc1)c1ccccc1 as the molecule, how does the activity (max response) read?
**A.** -19.1% (inactive)

**Q.** With CC(C)C(=O)Nc1cccc(C2CN3CCSC3=N2)c1 (configuration not stated) as the molecule, how does the activity (max response) read?
**A.** -3.96% (inactive)

**Q.** With CC(=O)OCC1=C(C(=O)O)N2C(=O)[C@@H](NC(=O)CSc3ccncc3)[C@H]2SC1 as the molecule, how does the activity (max response) read?
**A.** 10.5% (inactive)

**Q.** For COc1cc(N)c(Cl)cc1C(=O)NC1CCN(Cc2ccccc2)CC1, which activity (max response) is on record?
**A.** -15.7% (inactive)

**Q.** Which activity (max response) does the source give for CNCC(O)c1ccc(O)c(O)c1 (configuration not stated) here?
**A.** 4.94% (inactive)

**Q.** For CCN(CC)CCOC(=O)C(Cc1cccc2ccccc12)CC1CCCO1 (configuration not stated), which activity (max response) is on record?
**A.** -10.7% (inactive)

**Q.** For CC(=NNC(=O)c1cccc(S(=O)(=O)N2CCOCC2)c1)c1cc(Cl)ccc1O, which Potency is on record?
**A.** 3.55 µM (active)

**Q.** For c1ccc(CN(CC2=NCCN2)c2ccccc2)cc1, which activity (max response) is on record?
**A.** 0.264% (inactive)

**Q.** For CCC1C(=O)OCC1Cc1cncn1C (configuration not stated), which activity (max response) is on record?
**A.** 6.41% (inactive)

**Q.** Which Potency does the source give for NC(N)=NN=C(/C=C/c1ccc([N+](=O)[O-])o1)/C=C/c1ccc([N+](=O)[O-])o1 here?
**A.** 2.59 µM (active)

**Q.** With Cc1c[nH]c2ncnc(N3CCC(CN)(C(=O)Nc4cccc(OC(=O)N(C)C)c4)CC3)c12 as the molecule, how does the activity (max response) read?
**A.** -9.88% (inactive)

**Q.** For C#C[C@]1(O)CC[C@H]2[C@@H]3CCc4cc(OC5CCCC5)ccc4[C@H]3CC[C@@]21C, which activity (max response) is on record?
**A.** -6.39% (inactive)

**Q.** For Cc1cc2nc3ccc(=[N+](C)C)cc-3sc2cc1N, which Potency is on record?
**A.** 4.61 µM (active)

**Q.** With COc1ccc2c(c1)CC[C@@H]1[C@@H]2CC[C@]2(C)[C@@H](NCCCCCCN3C(=O)C=CC3=O)CC[C@@H]12 as the molecule, how does the activity (max response) read?
**A.** -14.7% (inactive)

**Q.** With CC(Nc1ncnc2nc[nH]c12)c1cc2cccc(Cl)c2c(=O)n1-c1ccccc1 (configuration not stated) as the molecule, how does the activity (max response) read?
**A.** -2.7% (inactive)

**Q.** With O=C(O)C[C@H]1CCc2c1[nH]c1ccc(OCc3ccc(C4CCCC4)c(C(F)(F)F)c3)cc21 as the molecule, how does the activity (max response) read?
**A.** 5.55% (inactive)

**Q.** Which Potency does the source give for O=C(NO)C1(CS(=O)(=O)c2ccc(Oc3ccc(Cl)cc3)cc2)CCOCC1 here?
**A.** 25.1 µM (active)

**Q.** For COc1ccc2c(c1)[C@]1(C[C@H]1c1ccc3c(/C=C/c4ccc(CN5C[C@@H](C)O[C@@H](C)C5)cc4)n[nH]c3c1)C(=O)N2, which Potency is on record?
**A.** 14.1 µM (active)

**Q.** Which activity (max response) does the source give for CCNC(=O)NCCCOc1cccc(CN2CCCCC2)c1 here?
**A.** -6.89% (inactive)

**Q.** For C[C@@H](OC[C@@]1(c2ccccc2)CC[C@]2(CCC(=O)N2)CN1)c1cc(C(F)(F)F)cc(C(F)(F)F)c1, which Potency is on record?
**A.** 25.1 µM (active)

**Q.** With COc1cc2ncnc(Oc3cccc(NC(=O)Nc4cc(C(C)(C)C(F)(F)F)on4)c3)c2cc1OC as the molecule, how does the activity (max response) read?
**A.** -26.2% (inactive)

**Q.** With Nc1ccc(S(=O)(=O)NCc2ccccc2)cc1 as the molecule, how does the activity (max response) read?
**A.** -7% (inactive)

**Q.** Which activity (max response) does the source give for CC(C)(O)C1CCC(Nc2ccc3ncc(-c4cccc(C(F)(F)F)c4)n3n2)CC1 (configuration not stated) here?
**A.** -17.2% (inactive)

**Q.** Which Potency does the source give for Oc1cccc(-c2c3nc(c(-c4cccc(O)c4)c4ccc([nH]4)c(-c4cccc(O)c4)c4nc(c(-c5cccc(O)c5)c5ccc2[nH]5)CC4)C=C3)c1 here?
**A.** 6.51 µM (active)

— PubChem BioAssay (NCATS)
